# Where a name gives a salt, the structure may show the parent alone.
# System: HL-1
# Assay: relative cell viability (CellTiter-Glo) vs DMSO control (% of DMSO control); higher = more viable cells
# Conditions: oxygen condition: hypoxia 48 h (1% O2) + reoxygenation 24 h; 1000 nM
# Method in brief: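 Cell viability was determined from CellTiter-Glo luminescence, expressed relative to vehicle-treated control cells. The cells were HL-1 mouse atrial cardiomyocytes, plated at 1000 cells per well in 384-well plates with compounds at 40, 200, 1000 or 5000 nM in 0.01% DMSO. One day after plating, they underwent 48 h of hypoxia (1% O2) in a hypoxic workstation followed by 24 h of reoxygenation in a normal incubator, or were kept in normoxia for an equal time.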
row,Structure (SMILES),relative cell viability
1,CCN[C@H]1C[C@H](C)S(=O)(=O)c2sc(S(N)(=O)=O)cc21 [Dorzolamide HCL],104
2,CNC[C@H](O)c1cccc(O)c1 [Phenylephrine HCl],102
3,CN(CCOc1ccc(NS(C)(=O)=O)cc1)CCc1ccc(NS(C)(=O)=O)cc1 [Dofetilide],99.2
4,O=C(O[C@H]1CN2CCC1CC2)N1CCc2ccccc2[C@@H]1c1ccccc1 [Solifenacin succinate],115
5,CCCNCC(O)COc1ccccc1C(=O)CCc1ccccc1 (stereo not drawn) [Propafenone],108
6,CN1CCOC(c2ccccc2)c2ccccc2C1 (stereo not drawn) [Nefopam HCl],43.9
7,Clc1ccc(COC(Cn2ccnc2)c2ccc(Cl)cc2Cl)cc1 (stereo not drawn) [Econazole nitrate],106
8,O=C1c2ccccc2C(=O)C1c1ccccc1 [Phenindione],95.1
9,O=C1[C@H](CC[C@H](O)c2ccc(F)cc2)[C@@H](c2ccc(O)cc2)N1c1ccc(F)cc1 [Ezetimibe],108
10,CN(C(=O)CN(CCO)CC(=O)N(C)C(C)(C)Cc1ccccc1)C(C)(C)Cc1ccccc1 [Oxethazaine],106
11,N=C(N)NC(=N)N1CCOCC1 [Moroxydine],103
12,O=C(O)C1(C(=O)O)CCC1.[NH2-].[NH2-].[Pt+2] [Carboplatin],95.3
13,OC(CCN1CCCCC1)(c1ccccc1)C1CC2C=CC1C2 (stereo not drawn) [Biperiden HCl],93.9
14,Cc1nccn1CC1CCc2c(c3ccccc3n2C)C1=O (stereo not drawn) [Ondansetron],102
15,CCOC(=O)c1c(C)n(C)c2ccc(O)cc12 [Mecarbinate],101
16,CC(C)NCC(O)c1ccc(NS(C)(=O)=O)cc1 (stereo not drawn) [Sotalol],93
17,CC1=C(C(=O)OC(C)C)C(c2cccc([N+](=O)[O-])c2)C(C(=O)OC2CN(C(c3ccccc3)c3ccccc3)C2)=C(N)N1 (stereo not drawn) [Azelnidipine],106
18,C[C@@H]1C[C@H]2[C@@H]3C[C@H](F)C4=CC(=O)C=C[C@]4(C)[C@@]3(F)[C@@H](O)C[C@]2(C)[C@@]1(O)C(=O)CO [Flumethasone],103
19,N#CC[C@H](C1CCCC1)n1cc(-c2ncnc3[nH]ccc23)cn1 [Ruxolitinib],104
20,C[N+](C)(C)C[C@H](O)CC(=O)[O-] [L-carnitine],103

row,Structure (SMILES),relative cell viability
1,CN1CCN(CCCN2c3ccccc3Sc3ccc(C(F)(F)F)cc32)CC1 [Trifluoperazine 2HCl],105
2,CCCCCCCCOc1ccccc1C(=O)Nc1ccc(C(=O)OCC[N+](C)(CC)CC)cc1 [Otilonium Bromide],108
3,CC(C)NC[C@H](O)COc1ccc(CCOCC2CC2)cc1 [Levobetaxolol HCl],107
4,CCN1CCC[C@H]1CNC(=O)c1cc(S(N)(=O)=O)ccc1OC [Levosulpiride],105
5,CN(C)CCN(Cc1cccs1)c1ccccn1 [Methapyrilene HCl],104
6,O=C(O)c1cc(=O)c2ccccc2o1 [Chromocarb],109
7,Cl.N=C(N)NCCC[C@H](N)C(=O)O [L-Arginine HCl],104
8,NC[C@H]1CC[C@H](C(=O)O)CC1 [Tranexamic acid],100
9,N[C@@H]1CCCCN(c2c(F)cc3c(=O)c(C(=O)O)cn(C4CC4)c3c2Cl)C1 [Besifloxacin HCl],96.7
10,O=C1NC(=O)C(c2ccccc2)(c2ccccc2)N1 [Phenytoin],98.1
11,C[N+]1(C)CCC(=C(c2ccccc2)c2ccccc2)CC1 [Diphemanil methylsulfate],104
12,COCCCC/C(=N\OCCN)c1ccc(C(F)(F)F)cc1 [Fluvoxamine maleate],94.9
13,O=P(O)(O)C(Cl)(Cl)P(=O)(O)O [Clodronate Disodium],114
14,CCOc1nc2cccc(C(=O)O)c2n1Cc1ccc(-c2ccccc2-c2noc(=O)[nH]2)cc1 [Azilsartan],111
15,CCCCNc1ccc(C(=O)OCCN(C)C)cc1 [Tetracaine hydrochloride],107
16,C=C1c2cccc(O)c2C(=O)C2=C(O)[C@]3(O)C(=O)C(C(N)=O)=C(O)[C@@H](N(C)C)[C@@H]3[C@@H](O)[C@H]12 [Methacycline hydrochloride],107
17,COC(=O)C1=C(C)NC(C)=C(C(=O)OC)C1c1ccccc1[N+](=O)[O-] [Nifedipine],85.4
18,CCOC(=O)[C@H](CCc1ccccc1)N[C@H]1CCc2ccccc2N(CC(=O)O)C1=O [Benazepril hydrochloride],103
19,O=C(NC[C@H]1CN(c2ccc(N3CCOCC3=O)cc2)C(=O)O1)c1ccc(Cl)s1 [Rivaroxaban],99.8

# Same assay, conditions: oxygen condition: hypoxia 48 h (1% O2) + reoxygenation 24 h; 5000 nM
row,Structure (SMILES),relative cell viability
1,CCN[C@H]1C[C@H](C)S(=O)(=O)c2sc(S(N)(=O)=O)cc21 [Dorzolamide HCL],111
2,CNC[C@H](O)c1cccc(O)c1 [Phenylephrine HCl],109
3,CN(CCOc1ccc(NS(C)(=O)=O)cc1)CCc1ccc(NS(C)(=O)=O)cc1 [Dofetilide],112
4,O=C(O[C@H]1CN2CCC1CC2)N1CCc2ccccc2[C@@H]1c1ccccc1 [Solifenacin succinate],106
5,CCCNCC(O)COc1ccccc1C(=O)CCc1ccccc1 (stereo not drawn) [Propafenone],105
6,CN1CCOC(c2ccccc2)c2ccccc2C1 (stereo not drawn) [Nefopam HCl],93.2
7,Clc1ccc(COC(Cn2ccnc2)c2ccc(Cl)cc2Cl)cc1 (stereo not drawn) [Econazole nitrate],108
8,O=C1c2ccccc2C(=O)C1c1ccccc1 [Phenindione],113
9,O=C1[C@H](CC[C@H](O)c2ccc(F)cc2)[C@@H](c2ccc(O)cc2)N1c1ccc(F)cc1 [Ezetimibe],115
10,CN(C(=O)CN(CCO)CC(=O)N(C)C(C)(C)Cc1ccccc1)C(C)(C)Cc1ccccc1 [Oxethazaine],115
11,N=C(N)NC(=N)N1CCOCC1 [Moroxydine],108
12,O=C(O)C1(C(=O)O)CCC1.[NH2-].[NH2-].[Pt+2] [Carboplatin],112
13,OC(CCN1CCCCC1)(c1ccccc1)C1CC2C=CC1C2 (stereo not drawn) [Biperiden HCl],108
14,Cc1nccn1CC1CCc2c(c3ccccc3n2C)C1=O (stereo not drawn) [Ondansetron],109
15,CCOC(=O)c1c(C)n(C)c2ccc(O)cc12 [Mecarbinate],113
16,CC(C)NCC(O)c1ccc(NS(C)(=O)=O)cc1 (stereo not drawn) [Sotalol],99.8
17,CC1=C(C(=O)OC(C)C)C(c2cccc([N+](=O)[O-])c2)C(C(=O)OC2CN(C(c3ccccc3)c3ccccc3)C2)=C(N)N1 (stereo not drawn) [Azelnidipine],112
18,C[C@@H]1C[C@H]2[C@@H]3C[C@H](F)C4=CC(=O)C=C[C@]4(C)[C@@]3(F)[C@@H](O)C[C@]2(C)[C@@]1(O)C(=O)CO [Flumethasone],106
19,N#CC[C@H](C1CCCC1)n1cc(-c2ncnc3[nH]ccc23)cn1 [Ruxolitinib],111
20,C[N+](C)(C)C[C@H](O)CC(=O)[O-] [L-carnitine],113

row,Structure (SMILES),relative cell viability
1,CN1CCN(CCCN2c3ccccc3Sc3ccc(C(F)(F)F)cc32)CC1 [Trifluoperazine 2HCl],114
2,CCCCCCCCOc1ccccc1C(=O)Nc1ccc(C(=O)OCC[N+](C)(CC)CC)cc1 [Otilonium Bromide],114
3,CC(C)NC[C@H](O)COc1ccc(CCOCC2CC2)cc1 [Levobetaxolol HCl],115
4,CCN1CCC[C@H]1CNC(=O)c1cc(S(N)(=O)=O)ccc1OC [Levosulpiride],116
5,CN(C)CCN(Cc1cccs1)c1ccccn1 [Methapyrilene HCl],84.1
6,O=C(O)c1cc(=O)c2ccccc2o1 [Chromocarb],110
7,Cl.N=C(N)NCCC[C@H](N)C(=O)O [L-Arginine HCl],118
8,NC[C@H]1CC[C@H](C(=O)O)CC1 [Tranexamic acid],104
9,N[C@@H]1CCCCN(c2c(F)cc3c(=O)c(C(=O)O)cn(C4CC4)c3c2Cl)C1 [Besifloxacin HCl],101
10,O=C1NC(=O)C(c2ccccc2)(c2ccccc2)N1 [Phenytoin],103
11,C[N+]1(C)CCC(=C(c2ccccc2)c2ccccc2)CC1 [Diphemanil methylsulfate],104
12,COCCCC/C(=N\OCCN)c1ccc(C(F)(F)F)cc1 [Fluvoxamine maleate],94.7
13,O=P(O)(O)C(Cl)(Cl)P(=O)(O)O [Clodronate Disodium],115
14,CCOc1nc2cccc(C(=O)O)c2n1Cc1ccc(-c2ccccc2-c2noc(=O)[nH]2)cc1 [Azilsartan],115
15,CCCCNc1ccc(C(=O)OCCN(C)C)cc1 [Tetracaine hydrochloride],106
16,C=C1c2cccc(O)c2C(=O)C2=C(O)[C@]3(O)C(=O)C(C(N)=O)=C(O)[C@@H](N(C)C)[C@@H]3[C@@H](O)[C@H]12 [Methacycline hydrochloride],109
17,COC(=O)C1=C(C)NC(C)=C(C(=O)OC)C1c1ccccc1[N+](=O)[O-] [Nifedipine],63.7
18,CCOC(=O)[C@H](CCc1ccccc1)N[C@H]1CCc2ccccc2N(CC(=O)O)C1=O [Benazepril hydrochloride],109
19,O=C(NC[C@H]1CN(c2ccc(N3CCOCC3=O)cc2)C(=O)O1)c1ccc(Cl)s1 [Rivaroxaban],112

# From the supplement of paper PMC8371130
